Data as given in PubChem BioAssay (NCI).
This is part of a sample that, as a whole, favours compounds with a hit. Of some 83,000 tested, about 20% had one in any assay.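 Method: cells in 96-well plates; compound added at one concentration; 48 h incubation; percent growth measured; values under 10 scored active.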 Unmarked numbers belong to inactive results. Active and inactive are the calls of the source.

Test system: HL-60(TB) leukemia
Assay: NCI-60 one-dose screen, 48 h (100 = growth as untreated, 0 = no growth, -100 = all killed)
Conditions: 10 µM unless noted

Structure (SMILES)	growth
CCCCCCCCCCN=C(N)N=C(N)N	1.55% (active)
O=C1C(Br)=C(c2ccccc2)C(=O)C(Br)=C1c1ccccc1	78.6%
CCCCNCC(O)c1cc2c(Cl)cc(Cl)cc2c2cc(C(F)(F)F)ccc12 (stereo unspecified)	-59.2% (active)
COc1cc(/C=C/C(=O)c2ccc(Nc3nc(Nc4ccc(F)cc4)nc(Nc4ccc(Cl)cc4)n3)cc2)cc(OC)c1OC	-32.1% (active)
C=CC(=O)N1CN(C(=O)C=C)CN(C(=O)C=C)C1	25.3%
C=C1C(=O)O[C@H]2[C@H]1CC/C(COC(=O)/C=C\C(=O)NCc1ccc(Cn3c(=O)sn(-c4ccc(OC)cc4)c3=O)cc1)=C\CC[C@@]1(C)O[C@@H]21	-35.8% (active)
CCOC(=O)c1cc(C(=O)c2cc(OC)cc(OC)c2)n2ncc3ccccc3c12	-8.3% (active)
O=C(/C=C/c1ccco1)Nc1ncc(Cc2cc(Cl)ccc2Cl)s1	-50% (active)
COc1ccc(-c2nn(-c3ccc(NC(=O)c4ccc(Cl)c(Cl)c4)cc3)cc2-c2ccncc2)cc1Cl	13.5%
O=S(=O)(c1ccc(NCSc2nc3ccccc3s2)cc1)c1ccc(NCSc2nc3ccccc3s2)cc1	72.7%
O=CNc1cc(Cl)cc(Cl)c1	93.2%
Nc1cc(Cl)c(S(N)(=O)=O)cc1S(N)(=O)=O	104%
O=C(Nc1ccc(Cl)c(Cl)c1)NS(=O)(=O)c1cnccc1Oc1ccc(F)cc1	54%
CCc1nc(C(N)=O)c(Nc2ccc(N3CCC(N4CCN(C)CC4)CC3)c(OC)c2)nc1NC1CCOCC1	9.89% (active)
COc1ccc2c(c1)O/C(=C/c1ccc(OCC(=O)Nc3ccc(S(N)(=O)=O)cc3)cc1)C2=O	89.5%
O=c1c(CNc2ccc(S(=O)(=O)Nc3ncccn3)cc2)coc2ccccc12	93.2%
Fc1cccc(Oc2ccc(Nc3ncnc4ccc(OCCCN5CCOCC5)cc34)cc2Cl)c1	83.6%
NC(N)=Nc1ccc(/C=C2\C=Cc3ccccc32)cc1	61.6%
CC(C)(Cl)CCC1=C(Cl)C(=O)c2ccccc2C1=O	-10.1% (active)
COc1cc(C2CC(c3ccccc3)=NN2C=O)ccc1Oc1nc2c(c(=O)n(C)c(=O)n2C)n1C (stereo unspecified)	101%
CC1(C=O)NC(=O)NC1=O (stereo unspecified)	87.5%
COc1cc2ncnc(Nc3ccc4c(cnn4C(=O)Nc4ccccc4)c3)c2cc1OC	83.5%

Structure (SMILES)	growth
C#Cc1cccc(Nc2ncnc3cc(OCCOC)c(OCCOC)cc23)c1	49.2%
COc1cc2nc(NC3CCCC3)nc(NC3CCN(C(C)C)CC3)c2cc1OC	88.7%
O=C(Nc1ccc(C(=O)/C=C/c2ccc(N3CCOCC3)cc2)cc1)Nc1ccc([N+](=O)[O-])cc1	70.6%
Nc1ccc(S(=O)(=O)c2ccc(NO)cc2)cc1	107%
O=C(N/N=c1/ccoc2cccnc12)N1CCN(c2ncccn2)CC1	44.2%
CC(Cl)(CCl)CS(=O)(=O)c1ccc(Cl)cc1 (stereo unspecified)	87.2%
CC(=O)Nc1ccc(C(=O)COc2ccc(/C=C3\CCc4ccccc4C3=O)cc2)cc1	102%
COc1ccc(C2OC(c3cc(-c4cc5ccccc5o4)nn3-c3ccccc3)=NN2C(C)=O)cc1 (stereo unspecified)	84.3%
C/C(=N\O)C(=O)NCCCCCC(=O)Nc1ccccc1	93.2%
BrCCCc1n(Cc2ccc3ccccc3c2)c2ccccc2[n+]1Cc1ccc2ccccc2c1	-54.9% (active)
COc1cc(NC(=O)SC2=NCCS2)cc(OC)c1	90.5%
COc1ccc(C2=NN(C(C)=O)C(c3cccc(Nc4ccnc5cc(Cl)ccc45)c3)C2)cc1 (stereo unspecified)	57.2%
CSc1nc2ncncc2[nH]1	91.2%
CN1CCN(Cc2ccc(C(=O)Nc3cncc(C#Cc4cnc5cccnn45)c3)cc2C(F)(F)F)CC1	1.37% (active)
C[C@@H]1C(=O)N(C[C@H](Cc2ccccc2)N(Cc2ccccc2)Cc2ccccc2)[C@]1(Cc1ccccc1)C(=O)OC(C)(C)C	62.9%
CCCCCCCCCN1C(=O)/C(=c2\sc3n(c2=O)C2C(NN=3)N(CC)C(=O)N2CC)c2ccccc21 (stereo unspecified)	84.1%
O=C1c2cc3c(cc2-c2c1c1ccc(Cl)cc1c(=O)n2C[C@H](O)CO)OCO3	-14.9% (active)
CC(O)c1ncc(/C=C2\SC(=S)N(Cc3ccccc3)C2=O)s1 (stereo unspecified)	85.2%
Cc1ccc(Nc2cc(C)nc(NCCCNc3ccnc4cc(Cl)ccc34)n2)cc1	-73% (active)
CN1C(=C2C(=O)OC(C)(C)OC2=O)CCC1C(=O)NCc1ccc(Cl)cc1Cl (stereo unspecified)	83.7%
O=C(/C=C/c1cn(-c2ccccc2)nc1-c1ccccc1)OCc1cn(-c2cccc([N+](=O)[O-])c2)nn1	93%
COc1ccc(/C=N/Nc2nc3ccccc3s2)cc1	84.9%

Structure (SMILES)	growth
O=C(Oc1ccccc1)C(Br)C(Br)c1ccccc1 (stereo unspecified)	2.65% (active)
OC(COc1ccccc1Cl)CN1CCN(c2ccc(Cl)cc2)CC1 (stereo unspecified)	109%
O=C(Nc1ccc(Cl)cc1)N1CCN(c2ccc3nncn3n2)CC1	-65.2% (active)
C=CC(=O)NCCOc1cccc(Nc2cc(NCCCNC(=O)C3CCC3)c(Br)cn2)c1	-55% (active)
Cn1cc(-c2csc(-c3cccc(F)c3)n2)c2cccnc21	2.72% [100 µM] (active)
O=C(NC1CCN(Cc2ccccc2)CC1)c1cc(C(=O)NC2CCN(Cc3ccccc3)CC2)cc(C(=O)NC2CCN(Cc3ccccc3)CC2)c1	64.3%
N#CC1=C(N)Oc2c(c(=O)[nH]c3ccc(Cl)cc23)C12C(=O)c1ccccc1C2=O	99.8%
CCOC(=O)c1[nH]c2cc(Cl)ccc2c1[C@@H](C(=O)NC(C)(C)C)N(CC)C(=O)CCCCC#Cc1cccc2c1CN(C1CCC(=O)NC1=O)C2=O (stereo partly specified)	-7.29% (active)
CCC(C)C(N)C(=O)NC(CC(N)=O)C(=O)NC(CC(C)C)C(=O)NC(CCCCN)C(=O)NC(C)C(=O)NC(CC(C)C)C(=O)NC(C)C(=O)NC(C)C(=O)NC(CC(C)C)C(=O)NC(C)C(=O)NC(CCCCN)C(=O)NC(CCCCN)C(=O)NC(C(=O)NC(CC(C)C)C(N)=O)C(C)CC (stereo unspecified)	56.1%
O=C(Nc1ccc(Oc2ccc(F)cc2)c(Cl)c1)c1cccnn1	56.3%
O=C(CCN1C(=O)/C(=C/c2ccc(Cl)cc2)SC1=S)NCCCN1CCOCC1	98.9%
CC(C)(C)c1cn2cccc(C(=O)N3CCN(CC(=O)Nc4ccc(Cl)cc4C(=O)c4ccccc4Cl)CC3)c2n1	-32.4% (active)
COc1cccc(-c2cc(C(=O)Nc3ccc(/C=C/c4ccc(OC5CCN(C)CC5)cc4)cc3)ccc2OC)c1	9.98% (active)
Cc1ccc(C2=N[C@H]3CCC[C@@H]3N(c3ccccc3)C(C(Cl)Cl)=N2)cc1	93.2%
CCOC(=O)c1c(C)nc2ccccc2c1/C=C/c1ccc(OC)cc1	83.3%
COC(=O)c1cc(-c2ccc(S(C)(=O)=O)cc2)[nH]c1N/N=C/c1c(Cl)cccc1Cl	-22.3% (active)
CNCc1cccc2c1OCCOCCOCCNS(=O)(=O)c1ccc(cc1)-c1cnc(N)c(n1)C(=O)N2	-10.8% (active)
COC(=O)C(C(C[N+](=O)[O-])c1ccccc1)=P(c1ccccc1)(c1ccccc1)c1ccccc1 (stereo unspecified)	80.5%
CCc1nc2cc(/C=C/C(=O)NO)c(F)cc2c(=O)n1CCc1ccccc1	-8.55% (active)
O=C(NNC(=O)N1c2ccccc2C=Cc2ccccc21)c1ccc2ccccc2c1	90%
O=c1[nH]c(=O)c2cc(Cl)cc(Cl)c2[nH]1	100%
CCCCCN(CCCCC)CCCNc1c2c(nc3ccc(Cl)cc13)CCCC2	48.8%
